In PMC7862700, “An all-to-all approach to the identification of sequence-specific readers for epigenetic DNA modifications on cytosine” one finds binding signal data, which are given here for one sequence.

Holding throughout (assay): DAPPL (digital affinity profiling via proximity ligation, sequencing); 10 mM Tris-HCl pH 7.5, 50 mM NaCl, 1 mM DTT, 4% glycerol, room temperature, 30 min; GST-TFs on glutathione beads, 16-mer random dsDNA library, 0.1% formaldehyde crosslink after washing; high values mean tight binding
The target in one test is T1, FLI1 (Homo sapiens, UniProt Q01543 1-452).
T1 sequence: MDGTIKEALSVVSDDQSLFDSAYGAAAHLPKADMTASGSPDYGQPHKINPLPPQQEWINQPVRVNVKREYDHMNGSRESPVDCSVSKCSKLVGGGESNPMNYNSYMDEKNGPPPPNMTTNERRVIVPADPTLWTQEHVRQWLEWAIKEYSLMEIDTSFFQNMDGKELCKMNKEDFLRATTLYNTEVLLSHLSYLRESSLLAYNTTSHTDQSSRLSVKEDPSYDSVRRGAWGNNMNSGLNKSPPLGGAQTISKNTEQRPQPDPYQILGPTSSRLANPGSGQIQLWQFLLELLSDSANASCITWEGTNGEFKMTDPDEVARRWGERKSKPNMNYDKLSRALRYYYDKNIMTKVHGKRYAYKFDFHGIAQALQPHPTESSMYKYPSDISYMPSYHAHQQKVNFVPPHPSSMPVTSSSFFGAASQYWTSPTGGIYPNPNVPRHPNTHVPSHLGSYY
Conditions: protein: recombinant; tags: N-terminal GST; dsDNA, one strand shown. In short, it runs like this:
(§1)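 Binding signal is each hexamer's read frequency for a factor divided by its frequency in the tag-only sample. The factors were GST-fused human transcription factors from yeast, captured on glutathione beads, DNA-barcoded and pooled with that sample. Pools were incubated with 200 nmole of a random double-stranded 16-mer DNA library in Tris/NaCl/DTT/glycerol buffer at room temperature for 30 min, then washed, crosslinked with 0.1% formaldehyde, proximity-ligated with BsaI/T4 ligase (1 h, 37 °C), PCR-amplified and sequenced on an Illumina NextSeq500.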

A further test addresses T2, ELK1 (Homo sapiens, UniProt P19419 1-428).
T2 sequence: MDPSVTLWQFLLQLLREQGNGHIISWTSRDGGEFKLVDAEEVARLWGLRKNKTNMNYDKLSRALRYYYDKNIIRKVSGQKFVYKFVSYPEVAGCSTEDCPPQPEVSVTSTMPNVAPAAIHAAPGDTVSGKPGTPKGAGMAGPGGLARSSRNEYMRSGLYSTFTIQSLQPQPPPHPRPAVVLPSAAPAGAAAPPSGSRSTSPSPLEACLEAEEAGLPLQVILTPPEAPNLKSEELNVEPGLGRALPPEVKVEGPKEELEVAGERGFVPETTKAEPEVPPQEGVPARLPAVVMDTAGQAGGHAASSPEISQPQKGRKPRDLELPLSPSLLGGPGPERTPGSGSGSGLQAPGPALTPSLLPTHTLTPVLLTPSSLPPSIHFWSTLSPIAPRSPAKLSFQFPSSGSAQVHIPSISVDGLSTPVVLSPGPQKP
Conditions: protein: recombinant; tags: N-terminal GST; dsDNA, one strand shown. A digest of the protocol:
as §1

In a further test the target is ELF1 (Homo sapiens, UniProt P32519 1-619). Conditions: protein: recombinant; tags: N-terminal GST; dsDNA, one strand shown. In short, it runs like this: as §1
The target of the next test is ETV5 (Homo sapiens, UniProt P41161 1-510). Conditions: protein: recombinant; tags: N-terminal GST; dsDNA, one strand shown. In short, it runs like this:
as §1

The next test concerns the target HSF1 (Homo sapiens, UniProt Q00613 1-529). The following applies: protein: recombinant; tags: N-terminal GST; chain copies: 3; dsDNA, one strand shown. In short, it runs like this:
as §1

The next test addresses T3, ELK4 (Homo sapiens, UniProt P28324-2 1-405).
T3 sequence: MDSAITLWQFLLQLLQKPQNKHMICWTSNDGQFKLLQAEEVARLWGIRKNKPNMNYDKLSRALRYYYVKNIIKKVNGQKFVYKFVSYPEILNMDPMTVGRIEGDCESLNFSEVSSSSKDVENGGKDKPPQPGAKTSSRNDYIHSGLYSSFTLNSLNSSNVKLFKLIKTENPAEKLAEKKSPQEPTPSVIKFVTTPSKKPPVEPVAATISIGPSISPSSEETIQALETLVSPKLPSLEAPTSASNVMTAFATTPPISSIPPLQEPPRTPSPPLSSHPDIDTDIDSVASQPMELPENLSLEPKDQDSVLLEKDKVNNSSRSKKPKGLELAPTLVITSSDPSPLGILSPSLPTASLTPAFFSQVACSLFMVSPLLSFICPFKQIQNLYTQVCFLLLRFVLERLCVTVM
Conditions: protein: recombinant; tags: N-terminal GST; dsDNA, one strand shown. A digest of the protocol: as §1

A further test addresses T4, ELF3 (Homo sapiens, UniProt P78545 1-371).
T4 sequence: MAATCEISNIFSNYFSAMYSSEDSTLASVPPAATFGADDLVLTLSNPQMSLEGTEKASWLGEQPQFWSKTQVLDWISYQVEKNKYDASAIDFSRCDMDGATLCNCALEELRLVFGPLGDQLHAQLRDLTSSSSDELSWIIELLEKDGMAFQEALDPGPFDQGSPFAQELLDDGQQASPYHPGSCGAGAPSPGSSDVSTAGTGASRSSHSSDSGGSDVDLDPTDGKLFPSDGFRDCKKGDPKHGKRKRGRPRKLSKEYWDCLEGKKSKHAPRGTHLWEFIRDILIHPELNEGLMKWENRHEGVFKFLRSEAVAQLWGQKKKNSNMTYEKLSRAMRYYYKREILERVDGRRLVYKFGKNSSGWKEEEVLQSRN
The following applies: protein: recombinant; tags: N-terminal GST; dsDNA, one strand shown. In short, it runs like this:
as §1

The next test has as its target CRX (Homo sapiens, UniProt O43186 1-299). Conditions: protein: recombinant; tags: N-terminal GST; dsDNA, one strand shown. In short, it runs like this:
as §1

ELF1, sequence (P32519 whole entry): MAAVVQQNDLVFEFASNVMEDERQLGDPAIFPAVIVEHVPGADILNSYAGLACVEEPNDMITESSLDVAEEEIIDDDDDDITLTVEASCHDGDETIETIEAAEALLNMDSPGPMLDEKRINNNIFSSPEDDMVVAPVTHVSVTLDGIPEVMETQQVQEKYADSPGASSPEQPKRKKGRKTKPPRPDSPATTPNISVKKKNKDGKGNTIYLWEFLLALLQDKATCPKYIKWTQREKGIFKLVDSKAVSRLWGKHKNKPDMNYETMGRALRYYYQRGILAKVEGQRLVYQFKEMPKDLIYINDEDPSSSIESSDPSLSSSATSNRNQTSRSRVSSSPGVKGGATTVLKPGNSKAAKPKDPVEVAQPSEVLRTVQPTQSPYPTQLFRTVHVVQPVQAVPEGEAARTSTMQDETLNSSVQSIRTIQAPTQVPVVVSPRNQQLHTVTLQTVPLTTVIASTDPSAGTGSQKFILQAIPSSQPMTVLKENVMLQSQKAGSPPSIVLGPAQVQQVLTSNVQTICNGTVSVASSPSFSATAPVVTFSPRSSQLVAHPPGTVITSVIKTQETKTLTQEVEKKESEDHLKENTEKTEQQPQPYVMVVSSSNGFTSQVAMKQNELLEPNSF
ETV5, sequence (P41161 whole entry): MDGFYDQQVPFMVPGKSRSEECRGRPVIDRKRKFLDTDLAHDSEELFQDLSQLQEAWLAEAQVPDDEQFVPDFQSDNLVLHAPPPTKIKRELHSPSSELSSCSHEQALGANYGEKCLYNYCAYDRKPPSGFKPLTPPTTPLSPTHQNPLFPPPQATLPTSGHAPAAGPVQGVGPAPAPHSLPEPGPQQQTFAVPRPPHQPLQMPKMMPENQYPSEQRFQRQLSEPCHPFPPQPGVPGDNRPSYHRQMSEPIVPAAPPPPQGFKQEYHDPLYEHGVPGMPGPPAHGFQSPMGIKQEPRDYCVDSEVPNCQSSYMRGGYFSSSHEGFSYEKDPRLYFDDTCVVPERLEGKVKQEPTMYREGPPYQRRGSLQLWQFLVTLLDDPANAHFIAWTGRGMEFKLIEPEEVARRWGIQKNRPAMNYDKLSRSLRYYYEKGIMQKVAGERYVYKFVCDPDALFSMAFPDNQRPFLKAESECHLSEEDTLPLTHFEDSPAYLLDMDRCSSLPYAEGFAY
HSF1, sequence (Q00613 whole entry): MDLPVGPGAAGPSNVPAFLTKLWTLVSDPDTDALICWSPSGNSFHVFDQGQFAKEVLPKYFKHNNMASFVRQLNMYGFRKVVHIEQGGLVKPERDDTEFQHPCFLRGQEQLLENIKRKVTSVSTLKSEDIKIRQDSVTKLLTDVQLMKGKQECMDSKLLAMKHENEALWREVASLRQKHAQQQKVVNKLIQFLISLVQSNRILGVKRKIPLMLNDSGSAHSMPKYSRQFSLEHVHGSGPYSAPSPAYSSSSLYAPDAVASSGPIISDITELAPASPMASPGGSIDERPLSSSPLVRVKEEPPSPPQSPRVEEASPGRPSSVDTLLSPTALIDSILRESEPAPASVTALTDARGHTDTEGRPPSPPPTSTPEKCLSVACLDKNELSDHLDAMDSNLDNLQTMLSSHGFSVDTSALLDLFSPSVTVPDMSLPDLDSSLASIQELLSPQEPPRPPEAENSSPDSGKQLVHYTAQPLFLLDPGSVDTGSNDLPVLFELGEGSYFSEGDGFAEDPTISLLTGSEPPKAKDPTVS
CRX, sequence (O43186 whole entry): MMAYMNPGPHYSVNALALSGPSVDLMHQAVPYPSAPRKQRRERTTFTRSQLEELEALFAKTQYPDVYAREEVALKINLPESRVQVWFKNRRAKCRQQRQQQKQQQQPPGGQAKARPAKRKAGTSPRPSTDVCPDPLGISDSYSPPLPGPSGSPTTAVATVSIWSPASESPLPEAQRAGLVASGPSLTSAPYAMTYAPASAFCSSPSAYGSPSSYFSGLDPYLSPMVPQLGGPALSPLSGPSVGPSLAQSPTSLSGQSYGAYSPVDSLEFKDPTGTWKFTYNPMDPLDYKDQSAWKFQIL

Take CCTAGA: the binding signal was 1.04 fold enrichment (6-mer frequency, TF over GST control) in the test with FLI1; 1.01 fold enrichment (6-mer frequency, TF over GST control) in the test with ELK1; 1.02 fold enrichment (6-mer frequency, TF over GST control) in the test with ELF1; 1.01 fold enrichment (6-mer frequency, TF over GST control) with ETV5; 1.88 fold enrichment (6-mer frequency, TF over GST control) with HSF1; 1.07 fold enrichment (6-mer frequency, TF over GST control) with ELK4. In addition, the binding signal was 1.12 fold enrichment (6-mer frequency, TF over GST control) in the test with ELF3 and 1.22 fold enrichment (6-mer frequency, TF over GST control) with CRX.
